# Measured values from PubChem BioAssay (NCI).
# This is part of a sample that, as a whole, favours compounds with a hit. Of some 83,000 tested, about 20% had one in any assay.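 Growth was measured after 48 h exposure to one concentration of compound in 96-well plates. Values under 10 count as active.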 Values without a mark were called inactive. Calls of active or inactive are those of the source.
# Test system: HL-60(TB) leukemia
# Assay: NCI-60 one-dose screen, 48 h (100 = growth as untreated, 0 = no growth, -100 = all killed)
# Conditions: 10 µM unless noted
row,SMILES,growth
1,COc1ccc(-c2[nH]c3ccccc3c2/C=C(\C#N)S(=O)(=O)c2ccccc2)cc1,-28.4% (active)
2,CCCCCCn1c(-c2ccc(C(=O)O/N=C(\N)c3ccc(OC)cc3)cc2)nc(-c2ccccc2)c1-c1ccccc1,-58% (active)
3,C#CCOc1cc(/C=N/Nc2nc(-c3ccc(OC)cc3)cs2)ccc1O,97.6%
4,COC1=CC(c2ccc[nH]2)=N/C1=C\c1[nH]c(C)c(CC(=O)OCc2ccccc2)c1C,-29.2% (active)
